The values that follow come from the supplement of paper PMC4022240.

± gives the standard deviation.

Common to all, as to assay: peptide microarray binding signal (635 nm), min-max normalized on array (fraction of array maximum); higher = stronger binding
What all share (conditions): peptide region: H3 73-85

The target of assay [1] is T1, HaloTag-ATRX ADD domain (163-292).
T1 chain: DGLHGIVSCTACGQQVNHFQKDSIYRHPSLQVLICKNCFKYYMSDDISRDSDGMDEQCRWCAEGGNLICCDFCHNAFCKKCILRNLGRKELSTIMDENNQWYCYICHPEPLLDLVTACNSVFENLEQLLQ
Summed up: (§1)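 Histone 13-mer peptide–cellulose conjugates were printed in triplicate on nitrocellulose with a Cy3 tracer, then blocked overnight at 4°C. Arrays were probed for 1 h at 4°C with biotin-labelled HaloTag reader fusions (10 nM to 1 μM) plus streptavidin-Alexa Fluor 647, or with rabbit histone antibodies (1:10,000 to 1:2,000) plus anti-rabbit Alexa 647. An Axon GenePix 4000B scanned 635 nm for signal and 532 nm for misprints. Binding signal is the triplicate-spot mean intensity, min-max scaled per library.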

Assay [2] deals with HaloTag-ING2 PHD (mouse Ing2 200-280). Summed up:
as §1

Assay [3] addresses anti-H3K4me3 antibody ab8580. The method, boiled down:
as §1

Assay [4] has as its target anti-H3K9me3 antibody ab8898. Summed up: as §1
[5] abbreviates: peptide modifications: H3K79ac, binder concentration: 1:2,000 dilution.
Where [6] appears, read: peptide modifications: H3K79ac, binder concentration: 1:10,000 dilution.
Setting [7] is: peptide modifications: H3K79me2 H3T80ph, binder concentration: 1:2,000 dilution.
[8] abbreviates: peptide modifications: H3K79me2 H3T80ph, binder concentration: 1:10,000 dilution.
Setting [9] is: peptide modifications: H3K79ac H3T80ph, binder concentration: 1:2,000 dilution.
The mark [10] stands for this setting: peptide modifications: H3K79ac H3T80ph, binder concentration: 1:10,000 dilution.
The mark [11] stands for this setting: binder concentration: 1:2,000 dilution.
The mark [12] stands for this setting: binder concentration: 1:10,000 dilution.
[13] abbreviates: peptide modifications: H3K79me3 H3T80ph, binder concentration: 1:2,000 dilution.
The mark [14] stands for this setting: peptide modifications: H3K79me3 H3T80ph, binder concentration: 1:10,000 dilution.

B1: H3 73-85 E I A Q D F Kac T D L R F Q (peptide)
chain: EIAQDFKTDLRFQ
Turning to B1, the “peptide microarray binding signal” value came out at 0.003981 ± 1.6e-05 in assay [1] (peptide modifications: H3K79ac, binder concentration: 50 nM); 0.0121 ± 0.0025 in assay [1] (peptide modifications: H3K79ac, binder concentration: 500 nM); 0.00537 ± 0.00042 in assay [2] (peptide modifications: H3K79ac, binder concentration: 10 nM); 0.00298 ± 0.00043 in assay [2] (peptide modifications: H3K79ac, binder concentration: 100 nM); 0.00166 ± 0.00016 in assay [3] (setting [5]); 0.00428 ± 0.00088 in assay [3] (setting [6]). Also, the “peptide microarray binding signal” value in assay [4] (setting [5]) is 0.0114 ± 0.0038; in assay [4] (setting [6]), 0.0106 ± 0.0027.

B2: H3 73-85 E I A Q D F Kme2 Tph D L R F Q (peptide)
chain: EIAQDFKTDLRFQ
With B2, the “peptide microarray binding signal” value was determined as 0.00103 ± 3.4e-05 in assay [1] (peptide modifications: H3K79me2 H3T80ph, binder concentration: 50 nM); 0.000714 ± 1.2e-05 in assay [1] (peptide modifications: H3K79me2 H3T80ph, binder concentration: 500 nM); 0.002089 ± 1.2e-05 in assay [2] (peptide modifications: H3K79me2 H3T80ph, binder concentration: 10 nM); 0.000992 ± 1.1e-05 in assay [2] (peptide modifications: H3K79me2 H3T80ph, binder concentration: 100 nM); 0.000283 ± 5.1e-06 in assay [3] (setting [7]); 0.000799 ± 5.8e-05 in assay [3] (setting [8]). The “peptide microarray binding signal” value in assay [4] (setting [7]) came out at 0.000438 ± 1.8e-05; in assay [4] (setting [8]), 0.000634.

B3: H3 73-85 E I A Q D F Kac Tph D L R F Q (peptide)
chain: EIAQDFKTDLRFQ
Take B3: the “peptide microarray binding signal” value in assay [1] (peptide modifications: H3K79ac H3T80ph, binder concentration: 50 nM) amounted to 0.000721 ± 1.1e-05; in assay [1] (peptide modifications: H3K79ac H3T80ph, binder concentration: 500 nM), 0.00171 ± 4.6e-05; in assay [2] (peptide modifications: H3K79ac H3T80ph, binder concentration: 10 nM), 0.00221 ± 4.4e-05; in assay [2] (peptide modifications: H3K79ac H3T80ph, binder concentration: 100 nM), 0.000638 ± 7.1e-06; in assay [3] (setting [9]), 0.000491 ± 2.4e-05; in assay [3] (setting [10]), 0.000628 ± 1.8e-05. Also, the “peptide microarray binding signal” value in assay [4] (setting [9]) is 0.000951 ± 3.6e-05; in assay [4] (setting [10]) it was 0.000865 ± 1.8e-05.

B4: H3 73-85 E I A Q D F K T D L R F Q (peptide)
chain: EIAQDFKTDLRFQ
Regarding B4, the “peptide microarray binding signal” value in assay [1] (binder concentration: 50 nM) was determined as 0.0048 ± 0.00013; in assay [1] (binder concentration: 500 nM), 0.0155 ± 0.00056; in assay [2] (binder concentration: 10 nM), 0.008 ± 0.00096; in assay [2] (binder concentration: 100 nM), 0.00248 ± 6.3e-05; in assay [3] (setting [11]), 0.000264 ± 5.6e-06; in assay [3] (setting [12]), 0.00228 ± 0.0003. In addition, the “peptide microarray binding signal” value in assay [4] (setting [11]) came to 0.00308 ± 0.00021; in assay [4] (setting [12]) it was 0.00236 ± 6.4e-05.

B5: H3 73-85 E I A Q D F Kme3 Tph D L R F Q (peptide)
chain: EIAQDFKTDLRFQ
Regarding B5, the “peptide microarray binding signal” value worked out at 0.001066 ± 5.3e-06 in assay [1] (peptide modifications: H3K79me3 H3T80ph, binder concentration: 50 nM); 0.0021 ± 0.00018 in assay [1] (peptide modifications: H3K79me3 H3T80ph, binder concentration: 500 nM); 0.00221 ± 6.6e-05 in assay [2] (peptide modifications: H3K79me3 H3T80ph, binder concentration: 10 nM); 0.00333 ± 0.0011 in assay [2] (peptide modifications: H3K79me3 H3T80ph, binder concentration: 100 nM); 0.000887 ± 9.8e-05 in assay [3] (setting [13]); 0.00183 ± 0.00035 in assay [3] (setting [14]). Moreover, the “peptide microarray binding signal” value in assay [4] (setting [13]) was found to be 0.0135 ± 0.0079; in assay [4] (setting [14]), 0.00577 ± 0.0016.
